Structures are written as SMILES. About 3,200 (25%) of roughly 13,000 compounds showed an effect of 50% or more. The list shows a part of the results.

This experiment relates to P. falciparum stage V gametocytes. Set-up: BacTiter-Glo ATP luminescence viability of purified stage V gametocytes in 384-well plates, per cent inhibition versus DMSO. The following applies: 48 h, 5 µM; inhibitor.
Regarding `COc1ccc(-c2ccc(NC(=O)c3cccc(C#N)c3)cc2)cc1CN(C)C` [TCMDC-133333], the % Inhibition – broadly, the relative decrease from the control value, in per cent – is reported as 10.09%.

With `CCCN1CCC2(CC1)NC(C(=O)NCCC(C)C)Cc1c2[nH]c2cc(Cl)ccc12` (centres unmarked) [TCMDC-141295], the “% Inhibition” value is given as -32.44%.

Consider `COc1cccc(Nc2nc(C)cc(Nc3cccc(C#N)c3)n2)c1` [TCMDC-133448], for which the “% Inhibition” value is recorded as 4.259%.

As for `O=C(C=Cc1ccc(Cl)c(Cl)c1)NCCCCCN1CCCC(CCCNS(=O)(=O)c2cccc(C(F)(F)F)c2)C1` (stereo not drawn) [TCMDC-139593], the “% Inhibition” value worked out at 101.3%.

As for `CC(=O)Nc1nc(C(=O)Nc2cccc(-c3ccc(-c4nc5cccc(C)c5[nH]4)s3)c2)cs1` [TCMDC-137132], the “% Inhibition” value is -23.79%.

As to `O=C(c1ccc(-c2ccc(-c3nc4cc(C(F)(F)F)ccc4[nH]3)s2)cc1)N1CCN(CCc2ccccc2)CC1` [TCMDC-132482], the “% Inhibition” value was determined as 3.451%.

Turning to `COc1cc(N(C)Cc2cnc3nc(N)nc(N)c3n2)cc(OC)c1OC` [TCMDC-137363], the “% Inhibition” value came out at 43.25%.

Take `O=[N+]([O-])c1ccc(-n2nc(-c3cccnc3)n(Cc3ccco3)c2=S)c(Cl)c1` [TCMDC-135132]: the “% Inhibition” value is recorded as 83.46%.

For the compound `Cc1[nH]c2ccc(O)cc2c1C1CCN(CC2CCN(C(=O)/C=C/c3ccc(Cl)c(Cl)c3)CC2)CC1` [TCMDC-140219], the “% Inhibition” value is listed as 39.96%.

Take `Cc1cccc2[nH]c(-c3ccc(-c4cccc(CNCCc5ccncc5)c4)cc3)nc12` [TCMDC-132850]: the “% Inhibition” value is recorded as -15.09%.

In the case of `CCCC1(NC[C@@H](O)[C@H](Cc2ccccc2)NC(=O)c2cc(NCC)cc(N3CCCCS3(=O)=O)c2)CC1` [TCMDC-135192], the “% Inhibition” value is recorded as 21.27%.

As to `Cn1c(Nc2cc(C(C)(C)C)on2)nc2cc(Nc3ccnc(Nc4cccc(CS(C)(=O)=O)c4)n3)ccc21` [TCMDC-141893], the “% Inhibition” value was found to be 24.31%.

As to `COc1cccc(CNC(=O)c2cccc(-c3cccc(CN4CCC(N5CCCC5)CC4)c3)n2)c1` [TCMDC-134417], the “% Inhibition” value is 25.8%.

For `Cc1cc(CN2CCC(Nc3ncc(-c4ccsc4)c4nc(C(F)(F)F)ccc34)CC2)no1` [TCMDC-125306], the “% Inhibition” value amounted to 66.69%.

As for `Cc1ccc2nc(C)n(C3CCN(C(=O)Cc4ccc(F)c(F)c4)CC3)c2c1` [TCMDC-124793], the “% Inhibition” value is listed as 84.63%.

In the case of `Cc1nc(-c2ccc(-c3ccc(NC(=O)c4coc5ccc(N6CC(C)N(C)C(C)C6)cc45)cc3)c(C)c2)no1` (stereo not drawn) [TCMDC-141233], the “% Inhibition” value was found to be 92.65%.

As for `O=C(NCCN1CCOCC1)c1csc(C2CCCN(C(=O)c3ccc(O)c(-c4cc(Cl)cc(Cl)c4)c3)C2)n1` (centres unmarked) [TCMDC-140155], the “% Inhibition” value was 11.07%.

With `O=C1CSc2ccc(CNC3CCN(CCc4c(Cl)cnc5ccc(Cl)cc45)CC3)nc2N1` [TCMDC-141959], the “% Inhibition” value is on record as 32.4%.

In the case of `Cc1ccc(-c2nc3cc(NC(=O)c4ccc([N+](=O)[O-])o4)ccc3o2)cc1Cl` [TCMDC-123657], the “% Inhibition” value worked out at 94.01%.

On to `CC1CCCN(Cc2cc(Cl)cc(Cl)c2O)C1` (centres unmarked) [TCMDC-125392], for which the “% Inhibition” value is 14.71%.

For the compound `COc1ccc(C=CC(=O)NC(=O)c2ccccc2OC(=O)c2ccccc2)cc1OC` [TCMDC-125709], the “% Inhibition” value was 14.45%.

In the case of `O=C(Nc1ccc(Cl)cc1)Nc1ccc(-c2csc(-c3nc4ccccc4[nH]3)c2)cc1` [TCMDC-133174], the “% Inhibition” value was 10.18%.

As to `Cc1cc(Nc2cccc(C(F)(F)F)c2)nc(Nc2cccc(C(F)(F)F)c2)n1` [TCMDC-124213], the “% Inhibition” value is reported as -15.06%.

As to `O=C(Nc1cccc(C(F)(F)F)c1)N1CCOC(CCN2CCC3(CCc4ccccc43)CC2)(c2ccc(Cl)c(Cl)c2)C1` (centres unmarked) [TCMDC-135340], the “% Inhibition” value is -5.677%.

Take `OCCN1CCN(Cc2ccc(-c3ccc(-c4nc5ccc(F)cc5[nH]4)cc3)cc2)CC1` [TCMDC-133030]: the “% Inhibition” value was -14.7%.

Consider `CC(C)(C(=O)Nc1ccc(C2CCC(NCC3CC3)CC2)c(Cl)c1)c1cccc(OC(F)F)c1` (stereo not drawn) [TCMDC-134643], for which the “% Inhibition” value is 32%.

In the case of `COc1cc(F)c2ncc(Cl)c(C(O)CN3CCC(NC(=O)c4ccc5c(n4)NC(=O)CO5)CC3)c2c1` (stereo not drawn) [TCMDC-135912], the “% Inhibition” value was found to be -16.65%.

With `CCN(CCCN1CCCCC1)c1cc(C)nc(Nc2ccc(Br)cc2F)n1` [TCMDC-132428], the “% Inhibition” value is reported as 4.971%.

For the compound `Cc1ccc(NC(=O)c2ccc(Cl)c(Cl)c2)cc1-c1ccc(C(=O)Nc2ccncc2)cc1` [TCMDC-133696], the “% Inhibition” value is -4.564%.

`CC(C)N1CCC(N(Cc2ccc(-c3ccc(C(F)(F)F)cc3)cc2)C(=O)Cn2c(SCc3cccc(F)c3F)cc(=O)c3ccccc32)CC1` [TCMDC-141157]: the “% Inhibition” value is given as 117.9%.

As for `Clc1ccc(Cl)c2[nH]c(CNCCCNc3nc4ccccc4[nH]3)cc12` [TCMDC-139957], the “% Inhibition” value is recorded as 50.82%.

Consider `Cc1cc(N2CCCC2)nc(Nc2ccc(NC(=O)C(C)(C)C)cc2)n1` [TCMDC-124716], for which the “% Inhibition” value is 77.07%.

In the case of `O=C(N[C@@H](Cc1ccccc1)C(=O)NCCN1CCOCC1)c1ccc(O)c(-c2ccc(Cl)c(Cl)c2)c1` [TCMDC-140851], the “% Inhibition” value is given as 14.71%.

In the case of `CC(C)CCN(Cc1cncn1Cc1cccc(Cl)c1)C(=O)c1cncc(-c2ccccc2)c1` [TCMDC-132465], the “% Inhibition” value was 21.61%.

For the compound `CN1CCN(Cc2ccc(-c3ccc4c(Nc5ccc(Cl)cc5F)ccnc4c3)o2)CC1` [TCMDC-138395], the “% Inhibition” value is reported as -22.3%.

As to `CC(C)CCNCc1ccc(OCc2cccc(COc3ccc(CNCCC(C)C)cc3I)c2)c(I)c1` [TCMDC-137274], the “% Inhibition” value is 110.6%.

As to `O=S1(=O)NC2(CCN(CCc3ccc(Cl)cc3)CC2)Nc2cc(F)cc(F)c21` [TCMDC-124990], the “% Inhibition” value amounted to -19.76%.

As to `Cc1cc(C(=O)Nc2ccc3c(c2)CCN3C2CCN(Cc3ccc4nsnc4c3)C2)no1` (stereo not drawn) [TCMDC-135076], the “% Inhibition” value is reported as -30.56%.

Turning to `O=C(/C=C/c1ccc(F)cc1)NC1CCC(CCN2CCc3ccccc3CC2)CC1` (stereo not drawn) [TCMDC-139451], the “% Inhibition” value was determined as -36.35%.

As for `O=C(C=Cc1ccc(Cl)c(Cl)c1)NCCCCCN1CCCC(CCCNS(=O)(=O)c2ccc(Br)cc2)C1` (centres unmarked) [TCMDC-139592], the “% Inhibition” value is 37.84%.

Regarding `Cc1cc(N[C@@H](Cc2ccccc2)C(=O)NCc2cccs2)nc(NCCOc2ccccc2)n1` [TCMDC-134758], the “% Inhibition” value was 28.84%.

In the case of `CC(=O)Nc1ccc(CN2CCC(NC(=O)c3ccc(-c4cccc(OC(C)C)c4)s3)CC2)cc1` [TCMDC-134335], the “% Inhibition” value is on record as 1.059%.

As for `C#CC[C@@H](NC(N)=O)C(=O)O` [TCMDC-131404], the “% Inhibition” value is -1.405%.

On to `CCS(=O)(=O)N1CCN(c2nc(-c3ccccc3)nc(COC)c2Cc2ccccc2F)CC1` [TCMDC-124784], for which the “% Inhibition” value is -1.025%.

`Cc1cc(N[C@@H](Cc2ccccc2)C(=O)NCCOc2ccccc2)nc(NCCc2ccccc2)n1` [TCMDC-134869]: the “% Inhibition” value is 38.23%.

As for `Cc1c(S(=O)(=O)Nc2ccc3nccc(N4CCN[C@H](C)C4)c3c2)sc2ccc(Cl)cc12` [TCMDC-139483], the “% Inhibition” value is given as -5.538%.

`CC(=O)Nc1ccc(C(=O)Nc2cccc(-c3cccc(-c4nc5ccc(C(F)(F)F)cc5[nH]4)c3)c2)cn1` [TCMDC-136828]: the “% Inhibition” value was found to be 75.79%.

For `COc1ccccc1CCNc1nc(C)cc(N[C@@H](CC(C)C)C(=O)NCc2cccs2)n1` [TCMDC-134806], the “% Inhibition” value came out at 64.45%.

Turning to `Cc1nc(-c2cccc(Nc3nccc(NCC(O)c4ccccc4)n3)c2)cs1` (centres unmarked) [TCMDC-136565], the “% Inhibition” value was 4.289%.

Regarding `O=C(Nc1cccc(-c2cccc(-c3nc4ccccc4[nH]3)c2)c1)c1csnn1` [TCMDC-136898], the “% Inhibition” value is 1.573%.

With `Cc1cnc(CNCc2ccc(S(=O)(=O)Nc3ccc(Oc4cccc(Cl)c4)cc3)cc2)cn1` [TCMDC-136202], the “% Inhibition” value was -12.09%.

For `Cc1ccc(O)cc1Nc1ccnc2ccc(-c3csc(CNCCN4CCOCC4)n3)cc12` [TCMDC-138419], the “% Inhibition” value is 24.32%.

Turning to `O=C(Nc1cccc(OCCN2CCCC2)c1)Nc1ccc(Cl)c(Cl)c1` [TCMDC-139540], the “% Inhibition” value came out at 28.24%.

Take `Cc1cccc2[nH]c(-c3ccc(-c4ccc(CNCc5ccccc5)cc4)cc3)nc12` [TCMDC-132701]: the “% Inhibition” value is -18.64%.

Regarding `CSc1ccc(CN2CCC(NC(=O)c3ccc(-c4cccc(C(F)(F)F)c4)s3)CC2)cc1` [TCMDC-134340], the “% Inhibition” value is given as 5.591%.

For the compound `Cc1cccc(NC(=O)c2ccc(C(=O)NC3CCN(CC4CCCCC4)CC3)cc2)c1` [TCMDC-136748], the “% Inhibition” value is recorded as -45.39%.

Turning to `COc1cc(NCCCNC(=O)c2cc3c(Cl)cc(Cl)cc3[nH]2)nc2ccccc12` [TCMDC-140360], the “% Inhibition” value stood at 30.45%.

With `COc1cc(F)c2nccc([C@@H](O)CN3CCC(NC(=O)OCc4ccccc4)C(F)C3)c2c1` (some centres unmarked) [TCMDC-141734], the “% Inhibition” value was -30.04%.

Take `CC[C@H](N=C(Nc1ccc(-c2ccccc2)cc1)Nc1ccc(C#N)cc1O)c1ccccc1` [TCMDC-140209]: the “% Inhibition” value is -62.75%.

In the case of `O=C(NC1CCN(Cc2ccccc2O)C1)c1ccc(-c2ccccc2)cc1` (stereo not drawn) [TCMDC-141747], the “% Inhibition” value is given as 74.99%.

As for `CC(C)Sc1nc(-c2ccccc2)nc2c1COC(C)(C)C2` [TCMDC-125132], the “% Inhibition” value is given as -39.31%.

With `Cc1cc(N[C@@H](Cc2ccccc2)C(=O)NC2CCCC2)nc(NCCCOC(C)C)n1` [TCMDC-134821], the “% Inhibition” value is listed as 40.66%.

As for `COc1ccc2ncc(F)c([C@@H](O)CN3CCC(NCc4cc(C#N)c5c(c4)CCO5)CC3)c2n1` [TCMDC-136078], the “% Inhibition” value was found to be 86.13%.

In the case of `COc1c(C2CCN(CCCCNC(=O)c3ccc(-c4ccc(C#N)cc4)c(O)c3)CC2)ccc2c1CCCC2` [TCMDC-138682], the “% Inhibition” value was 69.72%.

Take `Nc1nccc2ccc(-c3cccnc3)cc12` [TCMDC-136599]: the “% Inhibition” value was 30.25%.

For the compound `Nc1nc(N)c2cc(NC(=O)c3ccc(Cl)c(Cl)c3)ccc2n1` [TCMDC-141982], the “% Inhibition” value is 63.61%.

Regarding `CN(Cc1cccc(C#N)c1)C1CCN(c2cc(NC(=O)c3ccc(F)cc3)ccn2)CC1` [TCMDC-134974], the “% Inhibition” value was -6.144%.

As to `CCCCCCN1CCCN(Cc2cccc(C(=O)Nc3ccc(C(C)(C)C)cc3)c2)CC1` [TCMDC-135993], the “% Inhibition” value is -6.517%.

Consider `Cc1cc(Nc2ccnc(-c3ccc(Cl)cc3)n2)ccn1` [TCMDC-141398], for which the “% Inhibition” value is on record as -5.017%.

Take `Cc1nc2ccc(F)cc2n1C1CCN(C(=O)Cc2ccc(F)c(F)c2)CC1` [TCMDC-124794]: the “% Inhibition” value was found to be 73.02%.

Take `NC(=O)COc1c(C2CCN(CCCCNC(=O)c3ccc(-c4ccc(Cl)cc4)c(O)c3)CC2)ccc2c1CCCC2` [TCMDC-133379]: the “% Inhibition” value came out at 84.67%.

For the origin of these results see PMC4552634, “A New Set of Chemical Starting Points with Plasmodium falciparum Transmission-Blocking Potential for Antimalarial Drug Discovery” (PLoS ONE, 2015).
